In PubChem BioAssay (EPA / NIEHS):
Records with an inconclusive call do not appear. The source made the active and inactive calls. Rule for the calls, unless noted: active = hit-call score of the fitted dose curve at least 0.9, where 1 is the maximum; inconclusive = response in the unintended direction; inactive = score below 0.9.

Key:
[1] = read-out: Broad substrate specificity ATP-binding cassette transporter ABCG2 (Homo sapiens) (UniProt Q9UNQ0); experiment: CLD_ABCG2_6hr: CellzDirect (CLD) Gene Expression Assay for ABC Transporter (ABCG2) at 6 hours (AID 2283660)
Procedure, shortened: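 Primary human hepatocytes dosed daily with chemicals at multiple concentrations (0.2% DMSO vehicle), harvested 6 h after dosing. ABCG2 mRNA induction read by quantitative nuclease protection assay (qNPA) chemiluminescence; gain of signal fitted against DMSO baseline.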

[2] = read-out: xenobiotic metabolism (CYP1A1), CYP1A1 (gene 1543); experiment: CLD_CYP1A1_6hr: CellzDirect (CLD) Gene Expression Assay for xenobiotic metabolism (CYP1A1) at 6 hours (AID 2283661);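 for AC50: potency for transcript induction above DMSO vehicle baseline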
Procedure, shortened: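 Primary human hepatocytes from two donors, compound versus 0.2% DMSO vehicle. CYP1A1 mRNA measured 6 h after dosing by quantitative nuclease protection assay with chemiluminescent read-out; induction fitted relative to DMSO, cytotoxicity flagged by microscopy.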

[3] = system: Thyroperoxidase (TPO), gene 54314; experiment: CCTE_Simmons_AUR_rTPO: CCTE's Amplex UltraRed Assay for Thyroperoxidase (TPO) Inhibition, Simmons Lab (AID 2283662);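 note: potency for loss of signal meaning inhibition of peroxidase activity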
Procedure, shortened: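 Endpoint is decreased Amplex UltraRed fluorescence after a 30-min, 37C reaction of rat thyroid microsomes with 300 uM H2O2. Eight test concentrations (5 nM–87.5 uM final) in 0.5% DMSO, three biological replicates each.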

[4] = read-out: xenobiotic metabolism (CYP1A2), CYP1A2 (gene 1544); experiment: CLD_CYP1A2_6hr: CellzDirect (CLD) Gene Expression Assay for xenobiotic metabolism (CYP1A2) at 6 hours (AID 2283663);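 for AC50: potency is for induction meaning a rise in mRNA above DMSO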
Procedure, shortened: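 Primary human hepatocytes from two donor preparations, dosed daily with multiple concentrations in 0.2% DMSO and harvested at 6 h. CYP1A2 mRNA induction measured by chemiluminescent qNPA, gain of signal fitted against DMSO; cytotoxicity flagged morphologically.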

[5] = CCTE_Simmons_CellTiterGLO_HEK293T: Viability Assessment in CCTE's Assays for Thyroperoxidase (TPO) Inhibition, Simmons Lab (AID 2283665);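 for AC50: cells exposed to compound for 24 h before readout; actives reduce ATP signal below DMSO vehicle meaning cytotoxicity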
Procedure, shortened: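 Cytotoxicity counter-screen: human HEK293T cells in low-serum (1% FBS) medium receive test chemical, 5 nM to 87.5 uM final, for 24 h; ATP is quantified by luciferase luminescence.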

[6] = Tanguay_ZF_120hpf_TR_legacy: (Legacy) Oregon State University Tanguay Lab 120 Hour Post-fertilization zebrafish Assay for Touch Response (AID 2283667)
Procedure, shortened: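 5D WT embryos; static exposure to 120 hpf, 28C, sealed/dark; DMSO 0.64% v/v final. TR scored present/absent; dead embryos excluded. Pos ctrl 5uM trimethyltin chloride.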

[7] = read-out: sulfotransferase (SULT2A), SULT2A1 (gene 6822); experiment: CLD_SULT2A_6hr: CellzDirect (CLD) Gene Expression Assay for sulfotransferase (SULT2A) at 6 hours (AID 2283669);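 note: hits raise transcript level above the DMSO vehicle baseline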
Procedure, shortened: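 Primary human hepatocytes from two donor preparations were dosed daily with chemicals or 0.2% DMSO and harvested at 6 h. Transcript induction read by qNPA chemiluminescence, fitted for gain of signal relative to DMSO; morphology-based cytotoxicity annotated.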

[8] = read-out: glucuronosyltransferase (UGT1A1), UGT1A1 (gene 54658); experiment: CLD_UGT1A1_6hr: CellzDirect (CLD) Gene Expression Assay for glucuronosyltransferase (UGT1A1) at 6 hours (AID 2283672)
Procedure, shortened: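 Primary human hepatocytes from two donor preparations, dosed with fresh solutions in 0.2% DMSO, harvested at 6 h. UGT1A1 mRNA measured by qNPA chemiluminescence; induction fitted upward versus DMSO.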

[9] = read-out: ABC Transporter (ABCB11), ABCB11 (gene 8647); experiment: CLD_ABCB11_6hr: CellzDirect (CLD) Gene Expression Assay for ABC Transporter (ABCB11) at 6 hours (AID 2283675);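 note: hits raise ABCB11 mRNA level so AC50 marks induction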
Procedure, shortened: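 Human primary hepatocytes (two donor preparations) given fresh chemical daily at multiple concentrations, vehicle 0.2% DMSO. ABCB11 mRNA induction measured 6 h after dosing by qNPA chemiluminescence versus DMSO; cytotoxicity annotated from morphology.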

[10] = CLD_ACTIN_6hr: CellzDirect (CLD) Gene Expression Assay for Baseline Control (Actin) at 6 hours (AID 2283676);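 note: active means increased actin mRNA relative to DMSO vehicle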
Procedure, shortened: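 Primary human hepatocytes dosed with fresh chemical solutions (vehicle 0.2% DMSO), harvested at 6 h. Actin mRNA quantified by quantitative nuclease protection assay with chemiluminescent read-out, as background control relative to DMSO.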

[11] = read-out: Cytochrome P450 2B6 (Homo sapiens) (UniProt P20813); experiment: CLD_CYP2B6_6hr: CellzDirect (CLD) Gene Expression Assay for xenobiotic metabolism (CYP2B6) at 6 hours (AID 2283677);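 note: actives raise CYP2B6 transcript above DMSO baseline so AC50 marks an inducer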
Procedure, shortened: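 Primary human hepatocytes dosed with chemicals at multiple concentrations, vehicle 0.2% DMSO; CYP2B6 mRNA induction measured 6 h after dosing by quantitative nuclease protection assay with chemiluminescence, gain of signal fitted relative to DMSO.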

[12] = CCTE_Padilla_ZF_144hpf_TERATOSCORE: (Legacy) CCTE's 144 Hour Post-fertilization zebrafish Assay Teratoscore, Padilla Lab (AID 2283679; active = hit-call score of the fitted dose curve at least 0.9, where 1 is the maximum; inactive = score below 0.9;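 for AC50: zebrafish embryos with chorions exposed by immersion from 6-8 hpf to 5 dpf with daily renewal; teratogenicity score from eye scoring of death hatching and malformations at 144 hpf; higher score means more developmental defects relative to DMSO baseline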)
Procedure, shortened: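 Larvae scored by eye at 144 hpf for death, hatching and malformations after a day in clean Hanks'. Before that, daily-renewed exposure at 80 uM (0.4% DMSO, 26C) from roughly 6-8 hpf through 5 dpf, 4 embryos per chemical.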

[13] = read-out: Cytochrome P450 3A4 (Homo sapiens) (UniProt P08684); experiment: CLD_CYP3A4_6hr: CellzDirect (CLD) Gene Expression Assay for xenobiotic metabolism (CYP3A4) at 6 hours (AID 2283680)
Procedure, shortened: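 Primary human hepatocytes (two donor preparations) dosed; CYP3A4 mRNA harvested at 6 h and quantified by qNPA chemiluminescence. Gain of signal fitted against 0.2% DMSO vehicle; cytotoxicity flagged by phase-contrast morphology.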

[14] = read-out: organic anion transporter (SLCO1B1), SLCO1B1 (gene 10599); experiment: CLD_SLCO1B1_6hr: CellzDirect (CLD) Gene Expression Assay for organic anion transporter (SLCO1B1) at 6 hours (AID 2283668);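 note: active means mRNA induction above DMSO baseline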
Procedure, shortened: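 Primary human hepatocytes dosed daily with test chemicals (multiple concentrations) in 0.2% DMSO vehicle; harvested at 6 h. SLCO1B1 mRNA quantified by qNPA chemiluminescence, fitted as gain-of-signal versus DMSO; cytotoxicity from phase-contrast morphology flagged alongside.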

[15] = read-out: xenobiotic metabolism (CYP1A1), CYP1A1 (gene 1543); experiment: CLD_CYP1A1_24hr: CellzDirect (CLD) Gene Expression Assay for xenobiotic metabolism (CYP1A1) at 24 hours (AID 2283673);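 note: CYP1A1 mRNA level by quantitative nuclease protection with chemiluminescence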
Procedure, shortened: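 Primary human hepatocytes dosed daily with fresh solutions in 0.2% DMSO vehicle. mRNA measured at 24 h by quantitative nuclease protection assay with chemiluminescence; gain-of-signal fit versus DMSO, with morphology-based cytotoxicity flags.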

[16] = read-out: ABC Transporter (ABCB1), ABCB1 (gene 5243); experiment: CLD_ABCB1_6hr: CellzDirect (CLD) Gene Expression Assay for ABC Transporter (ABCB1) at 6 hours (AID 2283659);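 note: hits raise ABCB1 transcript above the DMSO vehicle baseline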
Procedure, shortened: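 Primary human hepatocytes (two donor preparations) dosed daily for two days with chemicals at multiple concentrations, 0.2% DMSO vehicle; harvested 6 h post-dose. ABCB1 mRNA induction quantified by qNPA chemiluminescence; gain-of-signal fitted versus DMSO.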

Measured: AC50

Chain of Broad substrate specificity ATP-binding cassette transporter ABCG2 (Homo sapiens) (Q9UNQ0 whole entry, looked up): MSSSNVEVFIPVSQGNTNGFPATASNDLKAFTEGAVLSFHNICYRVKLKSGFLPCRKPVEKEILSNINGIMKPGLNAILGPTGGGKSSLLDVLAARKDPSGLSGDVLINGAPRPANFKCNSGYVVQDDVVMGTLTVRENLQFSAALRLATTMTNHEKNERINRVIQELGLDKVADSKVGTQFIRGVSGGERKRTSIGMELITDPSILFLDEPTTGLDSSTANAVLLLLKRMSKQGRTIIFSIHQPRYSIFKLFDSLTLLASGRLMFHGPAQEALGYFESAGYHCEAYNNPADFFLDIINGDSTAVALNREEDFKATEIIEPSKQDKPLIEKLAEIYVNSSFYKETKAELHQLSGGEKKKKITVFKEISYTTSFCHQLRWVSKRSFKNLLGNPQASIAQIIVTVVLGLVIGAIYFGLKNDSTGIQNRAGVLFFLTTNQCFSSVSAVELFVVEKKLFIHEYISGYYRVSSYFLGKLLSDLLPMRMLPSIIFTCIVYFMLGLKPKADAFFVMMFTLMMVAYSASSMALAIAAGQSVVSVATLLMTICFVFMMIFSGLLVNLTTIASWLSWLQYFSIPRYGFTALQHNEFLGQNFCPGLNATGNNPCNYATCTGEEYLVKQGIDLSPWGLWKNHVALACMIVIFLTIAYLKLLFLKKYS
Chain of Cytochrome P450 3A4 (Homo sapiens) (P08684 whole entry, looked up): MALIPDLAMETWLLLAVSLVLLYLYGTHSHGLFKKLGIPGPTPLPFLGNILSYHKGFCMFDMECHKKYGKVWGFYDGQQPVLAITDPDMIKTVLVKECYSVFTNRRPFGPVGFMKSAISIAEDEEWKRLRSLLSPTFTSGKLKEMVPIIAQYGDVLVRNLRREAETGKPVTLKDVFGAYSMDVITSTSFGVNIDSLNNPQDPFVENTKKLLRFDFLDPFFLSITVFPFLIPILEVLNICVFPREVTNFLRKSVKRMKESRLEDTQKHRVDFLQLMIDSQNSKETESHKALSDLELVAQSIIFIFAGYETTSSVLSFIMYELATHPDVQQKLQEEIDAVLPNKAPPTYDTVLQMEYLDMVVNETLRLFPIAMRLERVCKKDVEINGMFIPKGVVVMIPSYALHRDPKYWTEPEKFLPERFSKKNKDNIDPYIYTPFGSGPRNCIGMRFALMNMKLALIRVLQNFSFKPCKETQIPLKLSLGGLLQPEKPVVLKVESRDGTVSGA

COc1ccc(-c2ccccc2)cc1NNC(=O)OC(C)C
inactive: [1] | [6] | [7] | [8] | [9] | [10] | [13]
active: [2] 0.429 µM | [3] 1.84 µM | [4] 0.798 µM | [5] 42.4 µM | [11] 6.49 µM | [12] 17.8 µM

OC(c1ccc(Cl)cc1)(c1ccc(Cl)cc1)C(Cl)(Cl)Cl
inactive: [1] | [2] | [4] | [6] | [14] | [7] | [8] | [9]
active: [3] 43.8 µM | [5] 6.74 µM | [12] 12 µM | [13] 3.68 µM

O=c1n(Cl)c(=O)n(Cl)c(=O)n1Cl
active: [2] 11.3 µM | [3] 22.5 µM | [4] 20 µM | [15] 3.97 µM
inactive: [1] | [5] | [6] | [14] | [7] | [9] | [11] | [12] | [13]

COP(=O)(OC)O/C(C)=C/C(=O)N(C)C
inactive: [16] | [1] | [2] | [4] | [6] | [14] | [7] | [8] | [15] | [9] | [10] | [11] | [12]

CC1(C)C(C=C(Cl)Cl)C1C(=O)OC(C#N)c1cccc(Oc2ccccc2)c1 (stereo unspecified)
active: [2] 2.78 µM | [4] 2.15 µM | [12] 0.284 µM
inactive: [1] | [6] | [14] | [7] | [10]

CC(C)Nc1nc(Cl)nc(NC(C)C)n1
inactive: [16] | [1] | [6] | [8] | [10] | [12]
active: [2] 4.73 µM | [4] 0.163 µM | [13] 20 µM

Cn1c(-c2ccccc2)cc(-c2ccccc2)[n+]1C
inactive: [16] | [2] | [4] | [6] | [7] | [10] | [12]

CS(=O)(=O)c1ccc(C(=O)C2C(=O)CCCC2=O)c([N+](=O)[O-])c1
inactive: [1] | [2] | [4] | [5] | [6] | [7] | [9] | [10] | [13]
active: [3] 30.6 µM | [12] 14.4 µM
